The values that follow come from PubChem BioAssay (NCI).

The structures appear in SMILES notation. The panel holds about 83,000 compounds, 20% with a hit somewhere; the sample as a whole holds those more often.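 Each cell line was grown in a 96-well plate and treated with one concentration of compound for 48 hours. Values below 10 were considered active.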 A number with no mark means an inactive call. The source made the active and inactive calls.

Holding throughout (test): NCI-60 one-dose screen, 48 h (100 = growth as untreated, 0 = no growth, -100 = all killed)
Conditions in all cases: 10 µM unless noted

In experiment [1] the test system is HCT-15 colon.
Experiment [2] deals with HT29 colon.
In experiment [3] the test system is SNB-75 CNS.
For experiment [4], the system named is SNB-19 CNS.
Experiment [5] concerns PC-3 prostate.
The subject of experiment [6] is SK-MEL-5 melanoma.
Experiment [7] has as its system UACC-62 melanoma.
For experiment [8], the system named is LOX IMVI melanoma.
The test system of experiment [9] is SK-MEL-28 melanoma.

On to `CC1=C(CCCOC(=O)CN)C2=C(C)C3(CC3)[C@@](C)(O)C(=O)C2=C1`, for which the growth in experiment [1] is 77.6%; in experiment [2], 69.9%; in experiment [3], 97%; in [4], 91.2%; in experiment [5], 69.4%; in [6] it was 92.2%. Also, the figures for the growth in experiment [7], in experiment [8] and in [9] were 90.8%, 88.6% and 115%, respectively.

Regarding `c1ccc(COc2ccc3[nH]cc(CCN(Cc4ccccc4)Cc4ccccc4)c3c2)cc1`, the growth in [1] was 47.2%; in experiment [2], 83.5%; in experiment [3], 89.2%; in experiment [4], 104%; in [6], 88.3%; in experiment [8], 81.8%. In experiment [9], the growth was 104%.

For the compound `O=C1C=C(N2C3C4CCC(C4)C32)C(=O)C=C1c1ccccc1` (stereo not drawn), the growth in experiment [1] is 82.7%; in experiment [2], 108%; in [3], 65.4%; in [4] it was 91.4%; in experiment [5], 81.7%; in [6] it was 95.9%. Moreover, the growth in experiment [7] was 80.6%; in [8], 89.9%; in [9], 91.7%.

`C[C@@]12CC=C3c4nc(Nc5cccc(O)c5)sc4CC[C@]3(C)[C@H]1CC[C@]1(C)C(=O)CC[C@@H]21`: the growth in experiment [1] is -47.9% (active); in experiment [2], -29% (active); in experiment [3] it was 37.3%; in experiment [4] it was 57.9%; in experiment [5] it was 28.1%; in experiment [6], 64.8%. The growth was 28.8% in experiment [7], -52.7% (active) in experiment [8] and 41.2% in [9].

Consider `C/C(=C\c1ccn(-c2ccc(N)cc2C(F)(F)F)n1)[C@@H]1C[C@@H]2O[C@]2(C)CCC[C@H](C)[C@H](O)[C@@H](C)C(=O)C(C)(C)[C@@H](O)CC(=O)O1`, for which the growth in experiment [1] is 14%; in experiment [2], 10.5%; in experiment [3], -7.43% (active); in [4], 21.5%; in [5], 15.4%; in [7], 27.7%. Also, the growth in experiment [8] was 26.4%; in experiment [9], 63.2%.

For the compound `CC1(C)[C@H](O)[C@H](F)C[C@@]2(C)Oc3ccc(C(=O)Nc4ccc5c(c4)NC(=O)C54CCN(CCCCC#N)CC4)cc3C[C@H]12`, the growth is 45.7% in experiment [1]; 16% in experiment [2]; 46.8% in [3]; 32.2% in [4]; 24.4% in [5]; -60.7% (active) in experiment [6]. The growth in [7] is -24.4% (active); in experiment [8], 7.04% (active); in experiment [9], 4.12% (active).

As to `Cc1ccc(C(=O)NCCCOc2ccc(N)cc2Cl)cc1S(=O)(=O)F`, the growth in [1] is 89.4%; in experiment [2], 101%; in experiment [3] it was 75.1%; in [4], 95.1%; in [5] it was 105%; in experiment [6] it was 97.2%. Moreover, the values for the growth in [7], in [8] and in experiment [9] were 100%, 85.5% and 104%, respectively.

Consider `O=[N+]([O-])c1cc([N+](=O)[O-])c(Cl)cc1Cl`, for which the growth in experiment [1] is -58.4% (active); in [2], -53.3% (active); in [3], -97.7% (active); in [4], 7.75% (active); in experiment [5] it was -14.7% (active); in experiment [6] it was 30.1%. For the same compound, the growth was -79% (active) in experiment [7], -91.1% (active) in [8] and -41.2% (active) in experiment [9].

In the case of `CC[C@H](C)[C@H](NC(=O)[C@H]1CCCCN1C)C(=O)N(C)[C@H](CC(=O)c1nc(C(=O)N[C@@H](Cc2ccccc2)C[C@H](C)C(=O)O)cs1)C(C)C`, the growth is 99.2% in experiment [1]; 78% in [2]; 49.3% in experiment [3]; 55.5% in experiment [4]; 78.3% in experiment [5]; 56.1% in experiment [6]. For the same compound, the growth in [7] was 32.2%; in experiment [8], 47.2%; in experiment [9], 81.3%.

With `CC12CC=CCC1CCC1C2CCC2(C)C(c3ccc(=O)oc3)CCC12O` (stereo not drawn), the growth in experiment [1] is -66.3% (active); in experiment [2], -44.7% (active); in [3], -61.7% (active); in experiment [4], -98.3% (active); in experiment [5] it was -6.92% (active); in experiment [6], -47.5% (active). The growth in [7] is -72.9% (active); in [8], -78% (active); in [9], -33.8% (active).

On to `C#Cc1ccc2c(c1)C(c1ccccc1)=NCC(=O)N2C`, for which the growth was 26.4% in [1]; 13.1% in [2]; 53.9% in experiment [3]; 46.6% in experiment [4]; 54.4% in [5]; 34.7% in [6]. Further, the figures for the growth in experiment [7], in experiment [8] and in [9] were 31%, 44.4% and 59.1%, respectively.

With `CC(C)(NC(=O)O[C@@H]1CN2CCC1CC2)c1csc(-c2ccc(F)cc2)n1`, the growth in experiment [1] is 102%; in experiment [2], 104%; in [3] it was 67.2%; in experiment [4], 97.9%; in experiment [5] it was 99.5%; in experiment [6], 99.2%. The growth in experiment [7] was 87.9%; in experiment [8] it was 90.5%; in [9] it was 103%.

For `COC(=O)C12CC(NC(=O)c3csc([C@@H](C[C@H](C(C)C)N(C)C(=O)[C@@H](NC(=O)[C@H]4CCCCN4C)C(C)C)OC(C)=O)n3)(C1)C2`, the growth in [1] was 5.8% (active); in experiment [2] it was 2.39% (active); in experiment [3], 47%; in [4], 29.1%; in experiment [5], 23%; in [6], -38.8% (active). Further, the growth was 37.2% in [7], 22.2% in experiment [8] and 62.4% in experiment [9].

For `Nc1ccc(-c2nc3cc(F)ccc3[se]2)cc1F`, the growth was 52.8% in experiment [1]; 61% in experiment [2]; 76.6% in experiment [3]; 95.3% in experiment [4]; 74.3% in [5]; 82.1% in experiment [6]. Moreover, the values for the growth in experiment [7], in [8] and in experiment [9] were 71.9%, 88.2% and 115%, respectively.
